Measured values from PubChem BioAssay AID2672 (National Center for Advancing Translational Sciences (NCATS), 2010).
Inconclusive results are not listed. Entries that show only a call come without a potency. Active and inactive are the calls of the source. Calls come from the whole dose curve; as a rule, active = well fitted curve in the direction sought with a large enough effect; inconclusive = small, poorly fitted or top-dose-only effect, or another doubt; inactive = no such curve, though single readings can be large or run the other way.

Experiment: qHTS Assay Multiplex Screening to Identify Dual Action Probes in a Cell Model of Huntington: Cytoprotection in HTT Q25 expressing cells (ATP)
Details: PC12 HTT-Q25 inducible, ATP luminescence, 40 h; series mostly up to 46.1 µM
Text: NIH Chemical Genomics Center [NCGC] NIH Molecular Libraries Probe Production centers Network [MLPCN] MLPCN Grant: MH084839-01A1 Assay Submitter (PI): Wei Zheng NCGC Assay Overview: Huntington's disease is a neurodegenerative disorder caused by a trinucleotide repeat expansion in Exon 1 of the Huntingtin gene. The CAG trinucleotide encodes glutamine and polyglutamine expansions cause cell death in selective areas of the brain. Huntington polyglutamine repeats have the tendency to form aggregates which are observable in later stages of the disease. The exact nature of the aggregates, whether toxic, protective, or insignificant, is unclear. A stable PC12 cell line containing a gene fusion of Exon 1 of the Huntingtin gene linked to GFP under the control of the inducible ecdysone promoter were used as the cell-based model of Huntington Disease for high throughput screening. Exon 1 of the Huntingtin gene contained an expansion of 103 polyglutamines (Q103) which, when expressed, caused cell death and distinct, bright GFP aggregates. The amount of cell death and the size and intensity of GFP aggregates increased over time and induction level. The cell death were quantified with a measurement of ATP content in the cells. A maximal 40-50% of cell death was observed when the Huntington gene was induced in this cell line. We optimized this assay in a homogeneous 1536 well format. A quantitative high throughput screen (qHTS) was conducted on the PC12 cells which were induced to express the toxic fusion construct. Small molecules which prevented cell death were identified by using a luminescent ATP quantification method (Perkin Elmer's ATPlite). To characterize compound effects on a different form of the HTT protein, PC12 cells stably containing a construct with an ecdysone inducible promoter expressing GFP fused to the exon 1 of HTTQ25 (Huntington protein which containing a 25 ployglutamine expansion) were used. Less cytoxicity occurs upon induction of HTTQ25.
PC12 cells stably containing a construct with an ecdysone inducible promoter expressing GFP fused to the exon 1 of HTTQ25 (Huntington protein which containing a 25 ployglutamine expansion) were used. NCGC Assay Protocol Summary: Sequence, Parameter, Description 1, Reagent, 5 uL 1500 cells/well 1536 TC treated White clear bottom plate 2, Compound, 23 nL Tebufenozide inducer (100 nM final) to all columns 3, Compound, 23 nL 40 uM to 0.5 nM Libraries 4, Time, 40 hours at 37C 5, Reagent, 5 ul ATPLite cell death assay reagent 6, Detector, 4 sec integration with a Viewlux Luminescent Media consisted of phenol red free DMEM + 5% equine serum (Hyclone # SH30072.03 ), 5% supplemented Bovine Calf Serum (Hyclone # SH30074.03 ), 1x pen/strep, no G418

| Structure (SMILES) | Potency |
| --- | --- |
| Cn1nnnc1Sc1ncnc2scc(-c3cc4ccccc4o3)c12 | inactive |
| Cc1cccc(-c2csc3ncnc(Sc4nnnn4C)c23)c1 | inactive |
| Cn1nnnc1Sc1ncnc2scc(-c3cccc(C#N)c3)c12 | inactive |
| CC(=O)c1ccc(-c2csc3ncnc(Sc4nnnn4C)c23)cc1 | inactive |
| Cn1nnnc1Sc1ncnc2scc(-c3ccsc3)c12 | 10 µM (active) |
| COc1cccc(-c2csc3ncnc(Sc4nnnn4C)c23)c1 | 31.6 µM (active) |
| Cn1nnnc1Sc1ncnc2scc(-c3cccc(Br)c3)c12 | inactive |
| Cn1nnnc1Sc1ncnc2scc(-c3cccc(F)c3)c12 | inactive |
| Cn1nnnc1Sc1ncnc2scc(-c3ccccc3[N+](=O)[O-])c12 | inactive |
| Cn1nnnc1Sc1ncnc2scc(-c3cccs3)c12 | inactive |
| CC(=O)c1ccccc1-c1csc2ncnc(Sc3nnnn3C)c12 | inactive |
| COc1ccccc1-c1csc2ncnc(Sc3nnnn3C)c12 | inactive |
| Cn1nnnc1Sc1ncnc2scc(-c3ccc(-c4ccccc4)cc3)c12 | inactive |
| Cn1nnnc1Sc1ncnc2scc(-c3ccccc3Br)c12 | inactive |
| Cn1nnnc1Sc1ncnc2scc(-c3cccc(Cl)c3)c12 | inactive |
| Cn1nnnc1Sc1ncnc2scc(-c3ccc(Cl)cc3)c12 | inactive |
| Cn1nnnc1Sc1ncnc2scc(-c3ccc([N+](=O)[O-])cc3)c12 | inactive |
| Cn1nnnc1Sc1ncnc2scc(-c3ccc(C(F)(F)F)cc3)c12 | inactive |
| Cn1nnnc1Sc1ncnc2scc(-c3cccc4c3sc3ccccc34)c12 | inactive |
| COc1ccc(-c2csc3ncnc(Sc4nnnn4C)c23)cc1 | inactive |
| Cn1nnnc1Sc1ncnc2scc(-c3ccc(N)cc3)c12 | inactive |
| Cn1nnnc1Sc1ncnc2scc(-c3ccccc3C(F)(F)F)c12 | inactive |
| Cn1nnnc1Sc1ncnc2scc(-c3ccc(S(C)(=O)=O)cc3)c12 | inactive |
| Cn1nnnc1Sc1ncnc2scc(-c3cccc(N)c3)c12 | inactive |
| Cc1ccccc1-c1csc2ncnc(Sc3nnnn3C)c12 | inactive |
| Cn1nnnc1Sc1ncnc2scc(-c3ccc(C(=O)OC(C)(C)C)cc3)c12 | inactive |
| Cn1nnnc1Sc1ncnc2scc(-c3ccc(Br)cc3)c12 | inactive |
| Cn1nnnc1Sc1ncnc2scc(-c3cccc(C(F)(F)F)c3)c12 | inactive |
| Cn1nnnc1Sc1ncnc2scc(-c3ccc(F)cc3)c12 | inactive |
| Cn1nnnc1Sc1ncnc2scc(-c3ccccc3)c12 | inactive |
